# Test results: ChEMBL document CHEMBL3988442, “University of Dundee, Small-Polar-MMV Screening Library” (2021)
# Screen size: about 48,000 compounds; about 13,000 (27%) showed an effect of 50% or more. The list shows a part of the results.
# System: Wolbachia pipientis
# Experiment: Anti-Wolbachia Cell-Based Screen
# Assay type: functional
# Design: scale not given: in the data most compounds retested in dose-response had high values
# Conditions: 5 µM
row,SMILES,Percent Effect
1,O=C(CC(F)(F)F)N1C[C@H]2CN(CC3CC3)C(=O)[C@H]2C1,-26.88%
2,CCOCCn1nc(C)cc1C(=O)N1CC[C@](C)(O)[C@H](C)C1,-22.18%
3,Cc1ccc(NC(=O)Cc2cnc3n(C)c(=O)[nH]c(=O)n23)cc1,128%
4,CC(C)CNC(=O)[C@H]1CCS(=O)(=O)[C@@H]2CN(CC(C)C)C[C@H]12.O=C(O)C(F)(F)F,102.6%
5,COc1ccc(OC)c(-n2cnnc2CCN)c1,12.28%
6,COCC(=O)N1CCc2nc(NC(C)C)nc(NC(C)C)c2CC1,95.04%
7,COc1ccc(CNC(=O)NCc2nc(C)c(C)s2)cn1,-2.055%
8,COc1ccc(F)c(CN2CCCC(O)(CNC3CCCCC3)C2=O)c1 (centres undefined),-6.817%
9,Cc1nc(-c2ccccc2C)n(CC(=O)NC(C)C)n1,-16.1%
10,Cn1c(CN2CCOCC2)nnc1C1CCCN(CC(N)=O)C1 (centres undefined),-18.54%
11,CN(CC(N)=O)Cc1c(Cl)ccc2cccnc12,1.669%
12,CC(=O)NCCc1cc(N2CCN(C(C)=O)CC2)nc(C2CC2)n1,-7.517%
13,CC1=N[C@@]2(CC[C@@H]3CN(C(=O)NCC(C)C)C[C@@H]32)C(=O)N1CC(C)C,8.203%
14,CCn1cc(CN2CCCC2c2nc(-c3ccccc3)no2)cc1C#N (centres undefined),-29.44%
15,CC(NCc1ccccn1)c1cc2c(cc1Br)OCCO2 (centres undefined),9.612%
16,O=C(Nc1ccnc(OC2CCOC2)c1)c1cccs1 (centres undefined),-9.418%
17,Cc1cc(C(=O)N2CCCC2Cn2nc(C)cc2C)on1 (centres undefined),-0.3102%
18,O=C1CCC(C(=O)NCc2nncn2-c2ccccc2)CN1 (centres undefined),3.893%
19,Cc1csc(C2CCCCN2C(=O)CN(C)C2CC2)n1 (centres undefined),3.375%
20,CC(C)=CCN1CCOC(Cn2cccn2)C1 (centres undefined),136%

row,SMILES,Percent Effect
1,CNC(=O)NC(=O)Cn1cc(-c2ccccc2)cn1,-1.753%
2,CNC(=O)NC(=O)CN1CCC(c2cccc(F)c2)C1 (centres undefined),-6.233%
3,CCN(CC(=O)NC(C)(C)C)Cc1cccc2c1OCCO2,-0.7065%
4,CC(NCc1cnn(C)c1)c1noc(-c2ccc(Cl)cc2)n1 (centres undefined),2.096%
5,COCCNc1ccccc1CNC(=O)C1CCCOC1 (centres undefined),-2.92%
6,CC(C)c1ccc(OCCNC(=O)c2ccoc2)cc1,6.267%
7,O=C(CN1CCCC1Cn1cncn1)NC(C1CC1)C1CC1 (centres undefined),-5.289%
8,CN(C)CCO[C@H]1CN(CC2CC2)[C@@H]2CCCO[C@H]12.O=C(O)C(F)(F)F.O=C(O)C(F)(F)F,109%
9,COc1ccc(C(CO)NC(=O)Nc2cccc(C(C)=O)c2)cc1 (centres undefined),-19.79%
10,CN(CCO)c1ncc(-c2ccc(NC(=O)[C@@H]3CCCCN3)cc2)cn1,112.4%
11,O=C(O)C(F)(F)F.O=C(O)C(F)(F)F.O=S1(=O)CCN(Cc2cccnc2)[C@H]2CCN(c3ncccn3)CC[C@H]21,0.02856%
12,CN(Cc1cccc(-n2cccn2)c1)Cc1c[nH]cn1,125%
13,Cl.NCCc1cn(Cc2ccccn2)c2ccccc12,119.5%
14,CCS(=O)(=O)N1CCC2(CC1)CC1(CCN(CCOC)CC1)C(=O)N2C.O=C(O)C(F)(F)F,-5.19%
15,O=C(C1CCSCC1)N1CC[C@H]2OCC[C@@]2(COCC2CC2)C1,-16.75%
16,O=C(O)C(F)(F)F.O=C1CC2(CCN(CCO)C2)CN1c1cccc(F)c1 (centres undefined),6.062%
17,Oc1ccccc1CN1CCCCCC1c1cccs1 (centres undefined),93%
18,CCCc1ccc(CN2CCN(c3ncccn3)[C@@H]3CS(=O)(=O)C[C@@H]32)o1,-1.361%
19,COCC(=O)N1CCC2(CC1)CC(COC)N(Cc1ccccn1)C2.O=C(O)C(F)(F)F (centres undefined),100.7%
20,COCC(=O)N1CCCC2(CCN(c3cncnc3)C2=O)C1 (centres undefined),-8.381%

row,SMILES,Percent Effect
1,O=C(O)C(F)(F)F.O=C(c1ccsc1)N1CCO[C@@H]2CN(Cc3ccco3)CC[C@@H]2C1,99.14%
2,O=C(C1CCC2(CCN(CC3CCOCC3)CC2)O1)N1CCCC1.O=C(O)C(F)(F)F (centres undefined),-34.36%
3,O=C(N[C@H]1CC[C@H](O)CC1)c1ccc2nc(-c3ccc(F)cc3)cn2c1,-4.798%
4,COc1cc(N2CCC3(CC2)CNC(=O)CO3)ncn1,115.6%
5,CCOCCC(=O)NC1(c2cccc(Br)c2)CC1,2.519%
6,O=C(c1cccc(F)c1)N1C[C@H]2CCCC(OCc3cccnc3)[C@H]2C1 (some centres undefined),7.164%
7,COc1cc2c(cc1OC)S(=O)(=O)N(Cc1ccccc1C)C2=O,-3.651%
8,CCOC1COC2(CCN(CC3CCOCC3)CC2)C1.O=C(O)C(F)(F)F (centres undefined),102.9%
9,Cc1cccc(OCC2CCCN(C(=O)CN(C)C3CCNCC3)C2)c1 (centres undefined),-1.159%
10,Cc1cc(C)nc(C2CCCN2C(=O)c2cnccn2)n1 (centres undefined),104.9%
11,CCCNC(=O)CNC(=O)CCc1ccccc1Br,0.9662%
12,O=C(O)C(F)(F)F.O=S(=O)(C1CC1)N1CCO[C@H]2[C@H](OCCN3CCCC3)CC[C@@H]21,-18.3%
13,FC(F)(F)C1CCCn2c(CNCc3cccs3)nnc21 (centres undefined),-7.2%
14,Cc1cc(NC(=O)N(C)C2CCN(c3ccccc3F)C2=O)n(C)n1 (centres undefined),-7.553%
15,CCc1noc(C(C)N(C)CC(=O)Nc2ccc(C)cc2)n1 (centres undefined),3.049%
16,CCn1cc(Br)c(C(=O)NCc2cccnc2)n1,4.447%
17,O=C(CNc1nc(C2CC2)ns1)N1CCc2sccc2C1,-3.427%
18,CC(=O)N1CCCN(C(=O)c2oc(Br)cc2C)CC1,-21.77%
19,O=C(C1CC(=O)N(c2n[nH]c3cc(Br)ccc23)C1)N1CCSCC1 (centres undefined),118.9%
